# Source: the supplement of paper PMC10037445
# In all, about 2,900 compounds were measured (“IRF Lucia reporter activity, fold change vs agonist alone”: median about 0.9, highest 2% from about 2.8 on). The sample holds the highest values, similar compounds and a random draw of the others, so the mix is not that of the screen.
# Legend:
# RAW-Dual [1] = assay: IRF Lucia reporter activity, fold change vs agonist alone; cytotoxicity flag (confluency mask): not cytotoxic; higher = enhanced IRF activity
# How it was run: (§1)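 Library stock was pin-tooled at 50 nL into 384-well plates of RAW-Dual macrophages (50,000 cells/well, DMEM), followed 1 h later by a PRR agonist, and the cells were kept at 37 °C, 5% CO2. Supernatant collected after 20 hours was read for IRF by QuantiLuc luminescence and for NF-κB by QuantiBlue absorbance at 620 nm. Reporter activity is fold change over agonist-alone wells, and a well counted as cytotoxic when its IncuCyte confluency was below 70% of agonist controls in both mask sets.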
# RAW-Dual [2] = assay: IRF Lucia reporter activity, fold change vs agonist alone; higher = enhanced IRF activity; conditions: agonist: MPLA (TLR4) […]
# How it was run: as §1
# RAW-Dual [3] = assay: IRF Lucia reporter activity, fold change vs agonist alone; cytotoxicity flag (confluency mask): cytotoxic (confluency <70% of control); higher = enhanced IRF activity
# How it was run: as §1
# [4] = agonist: 3'3'-cGAMP (STING) 10 ug/mL
# [5] = library stock concentration (final ~1000-fold dilution): 10 mM, cytotoxicity flag (confluency mask): not cytotoxic
# [6] = library stock concentration (final ~1000-fold dilution): 10 mM, cytotoxicity flag (confluency mask): cytotoxic (confluency <70% of control)
smiles,measurement,setting,value
O=C(CCc1ccc(O)cc1)c1c(O)cccc1OC1OC(CO)C(O)C(O)C1O (stereo unspecified) (library stock concentration (final ~1000-fold dilution): 10 mM),IRF Lucia reporter activity,RAW-Dual [1]; [4],0.943
same,IRF Lucia reporter activity,RAW-Dual [1]; agonist: LPS (TLR4) 0.1 ug/mL,0.918
O=C(CCc1ccc(O)cc1)c1c(O)cccc1OC1OC(CO)C(O)C(O)C1O (stereo unspecified),IRF Lucia reporter activity,RAW-Dual [2]; [5],1.01
CC(c1ccc2nccn2c1)n1nnc2ncc(-c3cnn(C)c3)nc21 (stereo unspecified) (library stock concentration (final ~1000-fold dilution): 10 mM),IRF Lucia reporter activity,RAW-Dual [1]; [4],0.953
same,IRF Lucia reporter activity,RAW-Dual [1]; agonist: LPS (TLR4) 0.1 ug/mL,1.15
CN(C)CCSSCCNC(=O)C1CCN(C(=O)CSc2ccc(Cl)cc2)CC1.O=C(O)C(F)(F)F (library stock concentration (final ~1000-fold dilution): 10 mM),IRF Lucia reporter activity,RAW-Dual [1]; [4],0.396
same,IRF Lucia reporter activity,RAW-Dual [1]; agonist: LPS (TLR4) 0.1 ug/mL,0.778
CN(C)CCSSCCNC(=O)C1CCN(C(=O)CSc2ccc(Cl)cc2)CC1.O=C(O)C(F)(F)F,IRF Lucia reporter activity,RAW-Dual [2]; [5],0.751
O=C1OC(COc2ccccc2[N+](=O)[O-])CC1Cc1ccccc1 (stereo unspecified) (library stock concentration (final ~1000-fold dilution): 10 mM),IRF Lucia reporter activity,RAW-Dual [1]; [4],1.23
same,IRF Lucia reporter activity,RAW-Dual [1]; agonist: LPS (TLR4) 0.1 ug/mL,1.23
O=c1cccccc1O (library stock concentration (final ~1000-fold dilution): 10 mM),IRF Lucia reporter activity,RAW-Dual [1]; [4],0.664
same,IRF Lucia reporter activity,RAW-Dual [1]; agonist: LPS (TLR4) 0.1 ug/mL,0.952
O=c1cccccc1O,IRF Lucia reporter activity,RAW-Dual [2]; [5],1.24
NC(=O)c1cc(F)cc2c1C(=O)N(C1CCN(C3CCC(F)(F)CC3)CC1)C2 (library stock concentration (final ~1000-fold dilution): 10 mM),IRF Lucia reporter activity,RAW-Dual [1]; [4],0.94
same,IRF Lucia reporter activity,RAW-Dual [1]; agonist: LPS (TLR4) 0.1 ug/mL,0.923
CC1(C)CN(C(=O)c2ccc(-c3cccc4nc(NC(=O)C5CC5)nn34)cc2)C1,IRF Lucia reporter activity,RAW-Dual [2]; [5],0.713
O=C(Nc1nc2cccc(-c3ccc(CN4CCS(=O)(=O)CC4)cc3)n2n1)C1CC1 (library stock concentration (final ~1000-fold dilution): 10 mM),IRF Lucia reporter activity,RAW-Dual [1]; [4],1.1
same,IRF Lucia reporter activity,RAW-Dual [1]; agonist: LPS (TLR4) 0.1 ug/mL,3.4
CC1(C)CN(C(=O)c2ccc(-c3cccc4nc(NC(=O)C5CC5)nn34)cc2)C1 (library stock concentration (final ~1000-fold dilution): 10 mM),IRF Lucia reporter activity,RAW-Dual [1]; [4],0.308
same,IRF Lucia reporter activity,RAW-Dual [1]; agonist: LPS (TLR4) 0.1 ug/mL,0.577
CNCCC=C1c2ccccc2CCc2ccccc21.Cl (library stock concentration (final ~1000-fold dilution): 10 mM),IRF Lucia reporter activity,RAW-Dual [3]; [4],0.464
same,IRF Lucia reporter activity,RAW-Dual [3]; agonist: LPS (TLR4) 0.1 ug/mL,1.52
CNCCC=C1c2ccccc2CCc2ccccc21.Cl,IRF Lucia reporter activity,RAW-Dual [2]; [6],1.38
CN(C)c1ccc(O)c2c1CC1CC3C(N(C)C)C(O)=C(C(N)=O)C(=O)C3(O)C(O)=C1C2=O.Cl (stereo unspecified),IRF Lucia reporter activity,"RAW-Dual [2]; library stock concentration (final ~1000-fold dilution): 2 mM water, cytotoxicity flag (confluency mask): not cytotoxic",1.28
CN(C)c1ccc(O)c2c1CC1CC3C(N(C)C)C(O)=C(C(N)=O)C(=O)C3(O)C(O)=C1C2=O.Cl (stereo unspecified) (library stock concentration (final ~1000-fold dilution): 2 mM water),IRF Lucia reporter activity,RAW-Dual [1]; [4],1.09
same,IRF Lucia reporter activity,RAW-Dual [1]; agonist: LPS (TLR4) 0.1 ug/mL,0.851
Cc1sc2c(c1C)C(c1ccc(Cl)cc1)=N[C@@H](CC(=O)NCCCCCCCCNC(=O)COc1cccc3c1C(=O)N(C1CCC(=O)NC1=O)C3=O)c1nnc(C)n1-2 (stereo partly specified) (library stock concentration (final ~1000-fold dilution): 10 mM),IRF Lucia reporter activity,RAW-Dual [3]; [4],0.189
same,IRF Lucia reporter activity,RAW-Dual [3]; agonist: LPS (TLR4) 0.1 ug/mL,0.244
CC(C)(O)c1ccccc1CCC(SCC1(CC(=O)O)CC1)c1cccc(/C=C/c2ccc3ccc(Cl)cc3n2)c1 (stereo unspecified),IRF Lucia reporter activity,RAW-Dual [2]; [6],0.73
CC(C)(O)c1ccccc1CCC(SCC1(CC(=O)O)CC1)c1cccc(/C=C/c2ccc3ccc(Cl)cc3n2)c1 (stereo unspecified) (library stock concentration (final ~1000-fold dilution): 10 mM),IRF Lucia reporter activity,RAW-Dual [3]; [4],0.492
same,IRF Lucia reporter activity,RAW-Dual [3]; agonist: LPS (TLR4) 0.1 ug/mL,1.52
CCOC(=O)CCNc1cc(N2CCc3ccccc3CC2)nc(-c2ccccn2)n1.Cl,IRF Lucia reporter activity,RAW-Dual [2]; [5],1
Cc1cccc(/C=N/Nc2cc(N3CCOCC3)nc(OCCc3ccccn3)n2)c1 (library stock concentration (final ~1000-fold dilution): 10 mM),IRF Lucia reporter activity,RAW-Dual [1]; [4],0.326
same,IRF Lucia reporter activity,RAW-Dual [1]; agonist: LPS (TLR4) 0.1 ug/mL,2.84
Cc1cccc(/C=N/Nc2cc(N3CCOCC3)nc(OCCc3ccccn3)n2)c1,IRF Lucia reporter activity,RAW-Dual [2]; [5],3.08
CCOC(=O)CCNc1cc(N2CCc3ccccc3CC2)nc(-c2ccccn2)n1.Cl (library stock concentration (final ~1000-fold dilution): 10 mM),IRF Lucia reporter activity,RAW-Dual [1]; [4],1.03
same,IRF Lucia reporter activity,RAW-Dual [1]; agonist: LPS (TLR4) 0.1 ug/mL,1.04
CCC(NC(=O)C(C)NC)C(=O)N1CC(O)CC1Cc1c(-c2[nH]c3cc(F)ccc3c2CC2CC(O)CN2C(=O)C(CC)NC(=O)C(C)NC)[nH]c2cc(F)ccc12 (stereo unspecified) (library stock concentration (final ~1000-fold dilution): 10 mM),IRF Lucia reporter activity,RAW-Dual [1]; [4],0.626
same,IRF Lucia reporter activity,RAW-Dual [1]; agonist: LPS (TLR4) 0.1 ug/mL,0.632
CCC(NC(=O)C(C)NC)C(=O)N1CC(O)CC1Cc1c(-c2[nH]c3cc(F)ccc3c2CC2CC(O)CN2C(=O)C(CC)NC(=O)C(C)NC)[nH]c2cc(F)ccc12 (stereo unspecified),IRF Lucia reporter activity,RAW-Dual [2]; [5],0.519
Cc1ccc(CN(CC(O)COc2cccc3[nH]ccc23)C(C)(C)C)cc1 (stereo unspecified) (library stock concentration (final ~1000-fold dilution): 10 mM),IRF Lucia reporter activity,RAW-Dual [3]; [4],0.837
same,IRF Lucia reporter activity,RAW-Dual [3]; agonist: LPS (TLR4) 0.1 ug/mL,1.9
Cc1cc(C(C)Nc2ccccc2C(=O)O)c2nc(N3CCOCC3)cc(=O)n2c1 (stereo unspecified),IRF Lucia reporter activity,RAW-Dual [2]; [5],0.843
Cc1cc(C(C)Nc2ccccc2C(=O)O)c2nc(N3CCOCC3)cc(=O)n2c1 (stereo unspecified) (library stock concentration (final ~1000-fold dilution): 10 mM),IRF Lucia reporter activity,RAW-Dual [1]; [4],1
same,IRF Lucia reporter activity,RAW-Dual [1]; agonist: LPS (TLR4) 0.1 ug/mL,1.04
CC(O)CO.CCOc1ccc(Cc2cc(C3OC(CO)C(O)C(O)C3O)ccc2Cl)cc1.O (stereo unspecified) (library stock concentration (final ~1000-fold dilution): 10 mM),IRF Lucia reporter activity,RAW-Dual [1]; [4],1.07
same,IRF Lucia reporter activity,RAW-Dual [1]; agonist: LPS (TLR4) 0.1 ug/mL,1.03
CC(O)CO.CCOc1ccc(Cc2cc(C3OC(CO)C(O)C(O)C3O)ccc2Cl)cc1.O (stereo unspecified),IRF Lucia reporter activity,RAW-Dual [2]; [5],1.05
CC(Cn1cnc2c(N)ncnc21)OCP(=O)(O)O (stereo unspecified),IRF Lucia reporter activity,RAW-Dual [2]; [5],1.05
CC(C)(C)C(=O)OCOP(=O)(COCCn1cnc2c(N)ncnc21)OCOC(=O)C(C)(C)C,IRF Lucia reporter activity,RAW-Dual [2]; [5],2.95
Nc1ncnc2c1ncn2C(C=O)OC(C=O)CO (stereo unspecified) (library stock concentration (final ~1000-fold dilution): 10 mM),IRF Lucia reporter activity,RAW-Dual [1]; [4],0.427
same,IRF Lucia reporter activity,RAW-Dual [1]; agonist: LPS (TLR4) 0.1 ug/mL,0.724
CC(Cn1cnc2c(N)ncnc21)OCP(=O)(O)O (stereo unspecified) (library stock concentration (final ~1000-fold dilution): 10 mM),IRF Lucia reporter activity,RAW-Dual [1]; [4],1
same,IRF Lucia reporter activity,RAW-Dual [1]; agonist: LPS (TLR4) 0.1 ug/mL,1
CC(C)(C)C(=O)OCOP(=O)(COCCn1cnc2c(N)ncnc21)OCOC(=O)C(C)(C)C (library stock concentration (final ~1000-fold dilution): 10 mM),IRF Lucia reporter activity,RAW-Dual [1]; [4],2.04
same,IRF Lucia reporter activity,RAW-Dual [1]; agonist: LPS (TLR4) 0.1 ug/mL,2.36
